Most compounds without a hit are left out; they make up all but 19% or so of the library.
TDP1 inh = qHTS Assay for Inhibitors of Tyrosyl-DNA Phosphodiesterase (TDP1); Tyrosyl-DNA phosphodiesterase 1 (Homo sapiens), Q9NUW8; recombinant TDP1, AlphaScreen DNA substrate cleavage; Potency, µM (highest dose often 130 µM), for inactives: at the highest dose activity change, negative = inhibition, hits mostly inhibitors; AID 485290, 2010; 350,000 tested, 0.28% active; note: potency is the fitted concentration of half-maximal effect; % is set by controls: 0 for no effect and ±100 for the full control effect; nearly all actives have a fitted effect of over 40% in size
Target sequence (Q9NUW8 whole entry, looked up): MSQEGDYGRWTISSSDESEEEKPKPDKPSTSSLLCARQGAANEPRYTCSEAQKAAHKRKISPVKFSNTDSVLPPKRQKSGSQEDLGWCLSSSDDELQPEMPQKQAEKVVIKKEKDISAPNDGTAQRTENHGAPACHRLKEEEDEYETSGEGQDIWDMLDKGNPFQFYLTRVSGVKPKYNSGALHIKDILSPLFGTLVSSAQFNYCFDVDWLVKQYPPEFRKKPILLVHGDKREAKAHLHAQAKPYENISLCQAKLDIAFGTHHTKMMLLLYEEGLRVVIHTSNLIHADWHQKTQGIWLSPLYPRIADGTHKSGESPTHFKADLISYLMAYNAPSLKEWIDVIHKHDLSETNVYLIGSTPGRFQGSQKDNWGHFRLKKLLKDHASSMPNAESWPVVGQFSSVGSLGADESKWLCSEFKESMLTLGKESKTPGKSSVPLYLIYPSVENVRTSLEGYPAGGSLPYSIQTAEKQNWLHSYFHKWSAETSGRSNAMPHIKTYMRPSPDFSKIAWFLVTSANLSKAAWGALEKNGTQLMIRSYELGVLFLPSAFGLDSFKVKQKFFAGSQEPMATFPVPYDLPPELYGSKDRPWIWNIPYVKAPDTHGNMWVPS
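AlphaScreen read-out: signal falls as enzyme removes the 3' tyrosine-FITC from a 5'-biotinylated DNA oligo (15 nM, 5 min, RT). Enzyme was E. coli-made recombinant Tdp1 at 1 nM, exposed to compound for 15 min beforehand; beads 10 ug/ml, 10 min.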
TGFb inhibitor = qHTS for Inhibitors of TGF-b; HepG2 CAGA-GFP TGF-b/SMAD3 reporter, GFP fluorescence, 18 h; TGF-beta stimulated, 500 pg/mL final; 410,000 tested, 1.2% active; Potency, µM (doses to about 46.1 µM), without a hit: at the highest dose activity, negative = inhibition, usual class: inhibitors; note: potency is the fitted concentration of half-maximal effect; % is set by controls: 0 for no effect and ±100 for the full control effect; nearly all actives have a fitted effect of over 65% in size
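Read-out: total well GFP (ex488/em500-530) summed from mean per-cell fluorescence. Cells: HEPG2 CAGA-GFP, 1% FBS DMEM, 18 h at 37 degrees C with 500 pg/mL final TGF-beta. Unstimulated wells served as the full-inhibition control; stimulated DMSO wells = 0%.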
IL-1B inflam inh = qHTS for Inhibitors of Inflammasome Signaling: IL-1-beta AlphaLISA Primary Screen; THP-1 LPS/ATP IL-1B secretion, AlphaLISA, 16 h; active compounds read low; activity change, % at 57.5 µM; 360,000 tested, 4.7% active; AID 743279, 2014; in the data active = activity change below about -50%; inconclusive = mostly about -30% to -49%; note: % is set by controls: 0 for no effect and ±100 for the full control effect
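THP-1 cells pretreated 1 hr with compounds (up to 57.5 uM final), then stimulated with LPS (250 ng/mL final) plus ATP (1.25 mM final); secreted IL-1B measured by AlphaLISA after 16 hr, decreased signal indicating inhibition.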
TDP1 cell noCPT = qHTS for Inhibitors of human tyrosyl-DNA phosphodiesterase 1 (TDP1): qHTS in cells in absence of CPT | 420,000 tested, 15% active | DT40 Tdp1-/- hTDP1 cells, no CPT, ATP luminescence, 48 h | Potency, µM (doses to about 46.2 µM), inactives show at the highest dose activity change, negative = growth inhibition, actives largely listed as inhibitors | AID 686978, 2013; note: potency is the fitted concentration of half-maximal effect; % is set by controls: 0 for no effect and ±100 for the full control effect; nearly all actives have a fitted effect of over 55% in size
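Cells were dispensed at 400 per well, compounds added by pin tool, plates incubated ≥48 hr at 37 °C, then CellTiter-Glo added for 30 min at room temperature before luminescence reading. Line: DT40 Tdp1-/- complemented with hTDP1; camptothecin omitted.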
HepG2 viability = qHTS for Inhibitors of TGF-b: Cytotox Counterscreen; HepG2 CAGA-GFP viability, ATP luminescence, 18 h; Potency, µM (doses to about 46.1 µM), for the others: top-dose activity change, negative = cytotoxicity, hits mostly cytotoxic; 410,000 tested, 0.76% active; note: potency is the fitted concentration of half-maximal effect
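CellTiter-Glo luminescence gave cytotoxicity after 18 hours at 37 degrees C. The cells were HepG2 CAGA-GFP in 1% FBS DMEM, stimulated with 500 pg/mL TGF-beta after compound addition. %Activity was normalised to no-cell wells (complete cell-killing) and DMSO (no toxicity), and curves were fitted and classified.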
DT40 TDP1 CPT = qHTS for Inhibitors of human tyrosyl-DNA phosphodiesterase 1 (TDP1): qHTS in cells in presence of CPT; chicken DT40 Tdp1-/-;hTDP1 cells + 20 nM CPT, ATP luminescence, 48 h; Potency, µM (doses to about 46.2 µM), for the others: at the top dose activity change, negative = growth inhibition, usual class: inhibitors; 420,000 tested, 12% active; note: potency is the fitted concentration of half-maximal effect; % is set by controls: 0 for no effect and ±100 for the full control effect; nearly all actives have a fitted effect of over 55% in size
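Cell growth measured by CellTiter-Glo luminescence after a minimum 48 h, 37 C compound exposure with 20 nM CPT in Tdp1-knockout DT40 cells stably expressing hTDP1, seeded 400/well; qHTS titration format.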
* marks the source's active call; other numbers are inactive results; i = inactive; ? = inconclusive; nt = not tested or not shown; [ ] = dose if it differs, or a comment. Unless noted, calls come from the whole dose curve; as a rule, active = well fitted curve in the direction sought with a large enough effect; inconclusive = small, poorly fitted or top-dose-only effect, or another doubt; inactive = no such curve, though single readings can be large; an effect the other way counts as inactive or inconclusive.

SMILES	TDP1 inh	TGFb inhibitor	IL-1B inflam inh	TDP1 cell noCPT	HepG2 viability	DT40 TDP1 CPT
CC1(Cc2ccc(F)cc2)C(=O)Nc2c(Cl)ccc(Cl)c21 (centres undefined)	nt	-17%	-59*	?	-4%	?
CC(C)(C)[C@@H]1COC(=O)[C@H](Cc2ccc(F)cc2)CC/C=C\C[C@@H](CC(=O)N(CCO)Cc2ccccc2)C(=O)N1	0%	-15%	-11	23µM*	6%	5.8µM*
CC(=O)c1cccc(NC(=O)c2cc(S(=O)(=O)N3CCOCC3)cs2)c1	2%	0%	0	-20%	-15%	-11%
CCN(CC)S(=O)(=O)c1ccc(N2CCOCC2)c(NC(=O)c2ccc3c(c2)OCCO3)c1	nt	-16%	-4	21µM*	-3%	16µM*
CCN(CC(=O)Nc1ccc(NC(C)=O)cc1)C(=O)c1ccc(N2C(=O)c3ccccc3C2=O)cc1	nt	7%	3	-8%	-10%	8%
C=CCc1c(C)nc2nc(SCC(=O)Nc3ccc(C)c(C)c3)nn2c1C	0%	?	nt	-104%	-49%	?
COCCn1c(=O)c(-c2cccc(C#N)c2)nc2cnc(N3CCOCC3)nc21	nt	nt	nt	-1%	nt	-25%
CS(=O)(=O)c1ccc(Cl)c(NC(=O)COC(=O)CCN2C(=O)C3CC=CCC3C2=O)c1 (centres undefined)	nt	17%	12	1%	-3%	-3%
COC(=O)C1C2CC3c4[nH]c5cc(OC)ccc5c4CCN3CC2CC(OC2CCCCO2)C1OC (centres undefined)	nt	3%	-14	?	-24%	?
CCNC(=O)c1c(NC(=O)c2cc(-c3cc(C)cc(C)c3O)n[nH]2)sc2c1CCCC2	nt	4%	-1	5.8µM*	-1%	?
Cn1c(=O)n(C)c2cc(/C=N/NC(=O)c3ccc(Cl)cc3)ccc21	nt	-1%	0	?	-6%	?
COc1ccc(S(=O)(=O)c2nnn(-c3ccc(C)c(Cl)c3)c2C)cc1	-5%	?	nt	?	-34%	?
N=C1C=CC(=C(c2ccc(N)cc2)c2ccc(N)cc2)C=C1	27%	?	0	3.3µM*	-28%	2.9µM*
Cc1nn2c(NCCCN(C)C)c3c(nc2c1-c1ccccc1)CCC3	6%	2%	-11	29µM*	-10%	?
CCOc1ccc(CCNC(=O)Cn2ncn3c(cc4sc(C)cc43)c2=O)cc1OCC	2%	0%	nt	?	-3%	1%
COc1ccc([C@@H]2CC(=O)c3c(O)cc(O[C@@H]4O[C@H](CO)[C@@H](O)[C@H](O)[C@H]4OC4O[C@@H](C)[C@H](O)[C@@H](O)[C@H]4O)cc3O2)cc1O (some centres undefined)	7%	nt	nt	nt	nt	nt
CSc1nsc(NN)n1	nt	3%	-3	-5%	-6%	-1%
CCc1nc(SC)ncc1C(=O)N1CCN(c2cc(Cl)ccc2C)CC1	-1%	?	nt	21µM*	-30%	?
CCOC(=O)C1(Cc2cccc(OC)c2)CCCN(C(=O)c2ccccc2C)C1 (centres undefined)	6%	-18%	23	16µM*	-8%	?
COc1ccc(OC)c2sc(N(CCCN(C)C)C(=O)c3ccco3)nc12	2%	?	nt	?	-48%	?
CCn1cc2nc(SCC(=O)Nc3ccc(C)cc3C)n(Cc3ccc(C)cc3)c(=O)c2n1	0%	7%	nt	5.2µM*	-11%	3.7µM*
COc1ccc(-n2c(SCC(=O)Nc3ccc(C)cc3)nc(O)c(Cc3ccccc3)c2=O)cc1	10%	-4%	i	9%	-2%	10%

Compound activity as filed in PubChem BioAssay.
